The panel holds about 79,000 compounds, 15% with a hit somewhere; the sample as a whole holds those more often. Values without a mark were called inactive. Active and inactive are the calls of the source. Rule as the data show it: active = growth inhibition above about 70%; inactive = the rest.
Experiments:
[1] = NCI Yeast Anticancer Drug Screen. Data for the rad50 strain (AID 155);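 also: 0% = growth of vehicle-only cultures of the same strain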; conditions: S. cerevisiae rad50 strain growth inhibition; at 50.0 µM; stronger effect = higher value
Outline: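 A DNA repair-deficient yeast mutant serves as the test organism; compound-induced growth inhibition is calculated against vehicle-treated cells.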

[2] = NCI Yeast Anticancer Drug Screen. Data for the mec2-1 strain (AID 157); conditions: S. cerevisiae mec2-1 strain, at 50.0 µM, stronger effect = higher value
Outline: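 Growth inhibition is read against vehicle-treated controls after compound exposure of the mec2-1 yeast strain, which is defective in DNA damage repair or cell cycle control.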

[3] = NCI Yeast Anticancer Drug Screen. Data for the sgs1 mgt1 strain (AID 161);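 also: 0% = growth of cultures given vehicle only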; conditions: S. cerevisiae sgs1 mgt1 strain, at 50.0 µM, stronger effect = higher value
Outline: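 This yeast growth screen uses a strain with defined DNA-repair lesions; compound-treated growth is compared with vehicle-treated growth.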

[4] = NCI Yeast Anticancer Drug Screen. Data for the cln2 rad14 strain (AID 165);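 also: 0% = growth equal to vehicle treated cultures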; conditions: S. cerevisiae cln2 rad14 strain, at 50.0 µM, stronger effect = higher value
Outline: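 Growth inhibition, relative to vehicle-treated controls, is the read-out. The test organism is a yeast strain with defined genetic alterations, cln2 rad14.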

[5] = NCI Yeast Anticancer Drug Screen. Data for the bub3 strain (AID 167); conditions: S. cerevisiae bub3 mutant strain, at 50.0 µM, stronger effect = higher value
Outline: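 Inhibition values come from growth of compound-treated mutant yeast normalised to vehicle-treated controls.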

[6] = NCI Yeast Anticancer Drug Screen. Data for the mlh1 rad18 strain (AID 175); conditions: S. cerevisiae mlh1 rad18 strain growth inhibition; at 50.0 µM; stronger effect = higher value
Outline: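 Cells of a genetically altered yeast strain, deficient in DNA damage repair, were treated with compound. Their growth was then compared with that of vehicle-treated cultures to give inhibition.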

Row | SMILES | growth inhibition [1] | growth inhibition [2] | growth inhibition [3] | growth inhibition [4] | growth inhibition [5] | growth inhibition [6]
1 | O=c1[nH]c2cc(Cl)ccc2nc1/C=C(\O)c1cccc(O)c1 | -3.45% | -5.05% | -8.45% | -4.35% | -4.45% | 10.2%
2 | O=c1[nH]cnc2c1ncn2CCCc1ccccc1 | -1% | 7.5% | 2.8% | -69.6% | 3% | -17.1%
3 | COc1ccc2nc3cc([N+](=O)[O-])ccc3c(Nc3ccc(S(=O)(=O)NC(C)=O)cc3)c2c1 | 76.3% (active) | 36.4% | 67.8% | 36% | 64.5% | 75.2% (active)
4 | NC(=O)C1CCCCC1C(=O)O (stereo unspecified) | 1.5% | 5% | 6.65% | -10.7% | 4.6% | 14.8%
5 | CCN(CC)CCN1CC(=O)N2Cc3ccccc3CN2C(=O)C1 | -0.7% | -4.45% | 0.6% | 10.4% | 4.45% | 5.9%
6 | O=C1CCC(c2n[nH]c(=S)o2)N1 (stereo unspecified) | -2.8% | 22.7% | 9.05% | -6.65% | 13.2% | 4.75%
7 | Cc1cc([O-])c([I+]c2ccccc2)c(=O)[nH]1 | 93.3% (active) | 66.8% | 97.8% (active) | 95.6% (active) | 95.5% (active) | 90.2% (active)
8 | CC(=O)CC(=O)NC12CC3CC(CC(C3)C1)C2 | -12.4% | -18.3% | -27.6% | -3.95% | -23.1% | -1.55%
9 | CC(=O)Nc1cc2[nH]c(=O)c3cc(Cl)ccc3c2cc1[N+](=O)[O-] | 28.8% | 36.1% | 1.65% | 27.1% | 23.6% | 57.8%
10 | CCc1cccc(C(=O)NCCN(C)C)c1[N+](=O)[O-] | -10.4% | -17.9% | -12.2% | 22% | -11.9% | -5%
11 | C1C2CC3CC1CC(c1nn4c(C56CC7CC(CC(C7)C5)C6)nnc4s1)(C2)C3 | -20.4% | -12.8% | -9.1% | 11.2% | -12.4% | -17.9%
12 | Cc1cccc(NC(=O)c2c(Cl)c(Cl)c(Cl)c(Cl)c2C(=O)O)c1C | 9.8% | 2% | 2.6% | -35.5% | 5.8% | 8.95%
13 | CN(/N=C/c1ccnc2ccccc12)c1ccc([N+](=O)[O-])cc1[N+](=O)[O-] | -31.3% | -10.9% | -19.5% | 8.1% | -6.95% | -12.6%
14 | COc1ccc(CCNC(=O)c2ccc(CSc3ccc(Cl)cc3)o2)cc1OC | 34.5% | 24.1% | 37.6% | 50.5% | 42.8% | 25.1%
15 | CCOC(=O)C(CCCOC1CCCCO1)(C(=O)CC)c1ccccc1 (stereo unspecified) (tested in a mixture with another compound) | 25.4% | -7.05% | -6.25% | 2.3% | 1.9% | -3.05%
16 | C=CCNC(=S)/N=C/C(C(=O)Nc1ccccc1OC)=C(\C)O | -17.4% | -19.2% | -27.3% | -9.85% | -34.5% | -16.3%
17 | O=c1[nH]c2c(Cl)cc(Cl)c(Cl)c2c2ccccc12 | -0.45% | 7.65% | 1.5% | -18.4% | 21.1% | 4.85%
18 | Cn1ncc2c(N)nc(NCCO)nc21 | 1.1% | 4.75% | -4.75% | -19.1% | 13.7% | -0.2%

Row | SMILES | growth inhibition [1] | growth inhibition [2] | growth inhibition [3] | growth inhibition [4] | growth inhibition [5] | growth inhibition [6]
19 | CC(Br)C1=CC(c2ccccc2)(c2ccccc2)c2ccccc21 (stereo unspecified) | 97% (active) | 98% (active) | 97.9% (active) | 96.8% (active) | 97.3% (active) | 96.7% (active)
20 | C=C(CN(C)C)C1(c2ccccc2)CC2(CCCC2)C(=O)O1 (stereo unspecified) | 24.2% | 12% | 13.3% | -4.75% | 11.9% | 25.5%
21 | COc1ccc(OC)c(NC(=O)Nc2cccc(C(C)=O)c2)c1 | -12.2% | 33.9% | 33% | -55.4% | 35.2% | 22.6%
22 | COc1cc(Br)c(Br)cc1Br | 6.8% | 4.35% | -17.7% | 12.5% | 4.9% | 10.5%
23 | Cc1ccc(S(=O)CC(Cl)c2ccccc2)cc1 (stereo unspecified) | -26.6% | 4.2% | 13.2% | 56% | 14.3% | 21.1%
24 | CN(C)c1nnnn1Cc1ccccc1 | -1.35% | -3.8% | -7.25% | -26.3% | 5.65% | 1.8%
25 | O=C(O)c1cc(Cl)ccc1-c1ccc(Cl)cc1C(=O)Nc1ccc2c(c1)Cc1cc(Cl)cc(Cl)c1-2 | 96.2% (active) | 97.5% (active) | 97.8% (active) | 97.2% (active) | 95.6% (active) | 97.3% (active)
26 | Nc1ccc2cccc(O)c2c1 | 44.1% | 24.2% | 12.9% | -9.4% | 34.2% | 32.4%
27 | CCOc1ccc2nc3cc(I)ccc3c(N)c2c1 | 8.15% | -24.2% | 14.6% | -10.3% | -0.05% | 27.1%
28 | Clc1cccc2c(SCCCCCSc3c4ccccc4nc4c(Cl)cccc34)c3ccccc3nc12 | -3.45% | -8.9% | -22.4% | -33.5% | -23.9% | -24.6%
29 | CC1=NNC(=O)CC1C(O)c1ccccc1 (stereo unspecified) | -31.1% | 3.65% | -12.1% | 3% | -8.45% | -11.4%
30 | CC1CNC(=S)SSC(=S)N1 (stereo unspecified) | 35.8% | 26.5% | 20.9% | 32.7% | 14.1% | 27.7%
31 | C(=N\N1CCN(/N=C/c2cccc3ccccc23)CC1)/c1cccc2ccccc12 | 16.2% | 6.85% | 19% | 18.5% | -0.65% | 3.4%
32 | Cc1cccc(NC(=O)c2ccc(Cl)c(Cl)c2)c1 | 11.3% | 13.7% | -0.25% | -65.6% | 30.4% | -8.65%
33 | COC(=O)C(Cc1c[nH]c2ccccc12)NC(=O)c1ccccc1NC(=O)OCc1ccccc1 (stereo unspecified) | 5.85% | -13.1% | 9.15% | -14.1% | 15.1% | 7.65%
34 | CC(=O)C(=Cc1ccc(Cl)c(Cl)c1)C(C)=O | 99.5% (active) | 99.7% (active) | 99.7% (active) | 99.6% (active) | 99.5% (active) | 99.5% (active)
35 | C/C(N=NS(=O)(=O)c1c(C)cc(C)cc1C)=C1\C=CC=CN1O | -26.4% | -10.2% | -8.25% | -6.95% | 4.15% | -18.8%
36 | O=c1[nH]cc(NS(=O)(=O)O)c(=O)[nH]1 | -2.15% | -5.4% | 6.5% | 1.45% | 2.95% | -0.55%

From PubChem BioAssay (NCI)
